The values below come from PubChem BioAssay.

Activity calls are given as the source filed them. No rule for the calls is given here.

In this test the test system is Aerobactin synthetase IucA (Klebsiella pneumoniae, hypervirulent). Put plainly: biochemical IucA inhibition screen of LOPAC library by absorbance (AID 1346212).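 Also: 100% = no compound wells and 0% = no enzyme wells.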 To be noted: IucA enzyme assay, absorbance (OD) readout; hits give low values;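 tested at 8 µM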.
For the compound `CCOC(=O)Nc1ccc(NCc2ccc(F)cc2)nc1N`, the remaining activity (in general, the signal under treatment as a percentage of the control signal) is 97.8% (inactive).
Consider `c1ccc2c(c1)CC(N1CCN(c3cccc4c3OCCO4)CC1)C2`, for which the remaining activity is 108% (inactive).
Consider `Cn1cc(C2=C(c3ccc(Cl)cc3Cl)C(=O)NC2=O)c2ccccc21`, for which the remaining activity was 116% (inactive).
In the case of `C[C@H]1O[C@@H](n2cc(F)c(=O)[nH]c2=O)[C@H](O)[C@@H]1O`, the remaining activity is 98.9% (inactive).
Take `NCCCCNCCCN`: the remaining activity was 107% (inactive).
On to `N=C(N)c1ccccc1`, for which the remaining activity is 121% (inactive).
Turning to `CO/N=C(\C(=O)N[C@@H]1C(=O)N2C(C(=O)O)=C(COC(C)=O)CS[C@H]12)c1csc(N)n1` (stereo in doubt), the remaining activity is 123% (inactive).
Consider `O=C1N(c2ccccc2)c2ccccc2C1(Cc1ccncc1)Cc1ccncc1`, for which the remaining activity is 114% (inactive).
In the case of `Nc1c(C(=O)Nc2nnc(-c3ccccc3)s2)sc2nc3c(cc12)CCCCC3`, the remaining activity is 109% (inactive).
For the compound `C#CCN(C)CCCOc1ccc(Cl)cc1Cl`, the remaining activity is 122% (inactive).
In the case of `CCCCCC(O)CCCC(=O)O` (stereo not given), the remaining activity is 101% (inactive).
As for `Oc1ccc(C2CNCCc3c2cc(O)c(O)c3Cl)cc1` (stereo not given), the remaining activity was 94.3% (inactive).
Consider `Nn1nnc2ccccc21`, for which the remaining activity is 115% (inactive).
As to `CCCCCCCCCCCCCCCC(=O)NCC(COP(=O)([O-])OCC[N+](C)(C)C)OCC` (stereo not given), the remaining activity is 74.4% (inactive).
In the case of `O=C(O)CNC(=O)C(CS)Cc1ccccc1` (stereo not given), the remaining activity is 119% (inactive).
Regarding `O=Nc1c(-c2c(O)[nH]c3cc(Br)ccc23)[nH]c2ccccc12`, the remaining activity is 113% (inactive).
`CN(C(=O)CCCOc1ccc2[nH]c(=O)ccc2c1)C1CCCCC1`: the remaining activity was 124% (inactive).
To `Brc1c(NC2=NCCN2)ccc2nccnc12` belongs 105% (inactive); to `CN1C2CCC1CC(OC(=O)c1c[nH]c3ccccc13)C2` (stereo not given), 97.7% (inactive); to `CCCC(=O)NCCc1c2n(c3ccc(OC)cc13)CCCc1ccccc1-2`, 116% (inactive).
To `CN(C)C(=O)/N=N/C(=O)N(C)C` belongs 93.2% (inactive); to `Cc1ccccc1CNc1ncnc2c1ncn2[C@@H]1O[C@H](CO)[C@@H](O)[C@H]1O`, 122% (inactive); to `FC(F)(F)c1cc(CO[C@H]2CCCN[C@H]2c2ccccc2)cc(C(F)(F)F)c1`, 107% (inactive).
For `c1ccc(-c2ccccn2)nc1`, the remaining activity is 75.1% (inactive).
As to `CCCCCCCCCCCCCCC[C@H](O)[C@H](N)CO`, the remaining activity was 83.3% (inactive).
In the case of `NC(N)=Nc1nc(CSCC/C(N)=N/S(N)(=O)=O)cs1` it was 102% (inactive).
Regarding `COc1ccc2c(c1)c(CC(=O)O)c(C)n2Cc1ccc(F)cc1`, the remaining activity is 101% (inactive).
Turning to `Cc1cc(C)c(NC(=O)C[C@H](CC(=O)O)c2cccc3ccccc23)c(C(=O)N2CCC3(CCCC3)CC2)c1`, the remaining activity was 103% (inactive).
In the case of `CN(C)CC[C@@H](c1ccc(Cl)cc1)c1ccccn1`, the remaining activity is 117% (inactive).
Regarding `C[C@@H]1[C@@H]2Cc3ccc(O)cc3[C@@]1(C)CCN2CC1CC1`, the remaining activity is 103% (inactive).
For `CC(/C=C/c1cccc(Oc2ccc(F)cc2)c1)N(O)C(N)=O` (stereo not given), the remaining activity is 99.1% (inactive).
Consider `Cc1[nH]c(=O)c(C#N)cc1-c1ccncc1`, for which the remaining activity was 123% (inactive).
For `CNCCNS(=O)(=O)c1cccc2cnccc12`, the remaining activity is 102% (inactive).
With `C[C@]12CC[C@@H]3c4ccc(O)cc4C[C@@H](CCCCCCCCCS(=O)CCCC(F)(F)C(F)(F)F)[C@H]3[C@@H]1CC[C@@H]2O` (stereo not given in full), the remaining activity was 115% (inactive).
To `Ic1ccc(N2CCN(Cc3c[nH]c4ncccc34)CC2)cc1` belongs 115% (inactive); to `C[N+](C)(CCCCCC[N+](C)(C)CCCN1C(=O)c2cccc3cccc(c23)C1=O)CCCN1C(=O)c2cccc3cccc(c23)C1=O`, 100% (inactive); to `N#C/C(=C\c1ccc(O)c(O)c1)C(=O)Nc1ccccc1`, 103% (inactive).
In the case of `Cn1cc(C(=O)OCC2CCN(CCNS(C)(=O)=O)CC2)c2ccccc21` it was 104% (inactive).
In the case of `C#CCn1c(=O)c2c(ncn2C)n(C)c1=O` it was 109% (inactive).
Turning to `C[C@]12CCC(=O)C=C1CC[C@@H]1[C@@H]2[C@@H](O)C[C@@]2(C)[C@H]1CC[C@]2(O)C(=O)CO`, the remaining activity was 104% (inactive).
